# PubChem BioAssay AID1159580 (chemical genetic matrix, 2015)
# Out of some 5,500 compounds screened, about 2,000 (36%) were called active. About 18% were inconclusive and are not listed. The list shows a part of the results. Unmarked numbers belong to inactive results. Rule as the data show it: active = normalized growth mostly below about 0.91 (no sharp cut-off); inconclusive = no clear call, values can overlap the other calls; inactive = mostly above about 0.92.
# Experiment: chemical genetic growth profiling, strain panel (AID 1159580);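 also: tested at 20 µM; growth read once vehicle control cultures reached saturation at 30 °C; 1 = growth at the plate median or of vehicle wells; lower values mean less growth of the strain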
# Conditions: S. cerevisiae deletion strains, growth OD
# [1] = locus YHR030C, strain SLT2, hits give low values
# [2] = locus YHR079C, strain IRE1, hits give low values
# [3] = locus YJL095W, strain BCK1, hits give low values
# [4] = locus YJR066W, strain TOR1, hits give low values
# [5] = locus YLR113W, strain HOG1, hits give low values
# [6] = locus YNL183C, strain NPR1, hits give low values
# [7] = locus YOR231W, strain MKK1, hits give low values
# [8] = locus YPL256C, strain CLN2, hits give low values
smiles,measurement,setting,value
COc1cccc(OC)c1OCCNCC1CSc2ccccc2O1 (stereo unspecified),normalized growth,"locus YAL040C, strain CLN3, hits give low values",1.01
same,normalized growth,"locus YDR363W, strain ESC2, hits give low values",0.936
same,normalized growth,"locus YER002W, strain NOP16, hits give low values",1.01
same,normalized growth,"locus YJR075W, strain HOC1, hits give low values",0.985
same,normalized growth,"locus YMR263W, strain SAP30, hits give low values",0.995
same,normalized growth,"locus YMR307W, strain GAS1, hits give low values",1.01
same,normalized growth,"locus YNL175C, strain NOP13, hits give low values",0.986
same,normalized growth,"locus YNL197C, strain WHI3, hits give low values",1.02
same,normalized growth,"locus YNL224C, strain SQS1, hits give low values",1
same,normalized growth,"locus YOR083W, strain WHI5 (second series), hits give low values",0.966
same,normalized growth,"locus YPL241C, strain CIN2, hits give low values",1
ONC(=Nc1ccccc1Cl)c1ccccc1Cl,normalized growth,"locus YAR019C, strain CDC15, hits give low values",0.999
same,normalized growth,"locus YBL105C, strain PKC1, hits give low values",0.987
same,normalized growth,"locus YBR135W, strain CKS1, hits give low values",0.992
same,normalized growth,"locus YBR136W, strain MEC1, hits give low values",0.986
same,normalized growth,"locus YBR160W, strain CDC28, hits give low values",0.993
same,normalized growth,"locus YDL017W, strain CDC7, hits give low values",0.988
same,normalized growth,"locus YDL028C, strain MPS1, hits give low values",0.985
same,normalized growth,"locus YDL101C, strain DUN1, hits give low values",0.993
same,normalized growth,"locus YDL108W, strain KIN28, hits give low values",0.979
same,normalized growth,"locus YDL132W, strain cdc53, hits give low values",0.997
same,normalized growth,"locus YDL214C, strain PRR2, hits give low values",0.824
same,normalized growth,"locus YDR052C, strain DBF4, hits give low values",0.983
same,normalized growth,"locus YDR054C, strain cdc34, hits give low values",0.992
same,normalized growth,"locus YDR226W, strain ADK1, hits give low values",0.987
same,normalized growth,"locus YDR477W, strain SNF1, hits give low values",0.859
same,normalized growth,"locus YER123W, strain YCK3, hits give low values",0.688
same,normalized growth,"locus YER133W, strain GLC7, hits give low values",0.833
same,normalized growth,"locus YFL009W, strain cdc4, hits give low values",0.999
same,normalized growth,"locus YFL029C, strain CAK1, hits give low values",0.996
same,normalized growth,"locus YFR003C, strain YPI1, hits give low values",0.989
same,normalized growth,"locus YFR019W, strain FAB1, hits give low values",0.714 (active)
same,normalized growth,"locus YFR028C, strain CDC14, hits give low values",0.997
same,normalized growth,"locus YGR040W, strain KSS1, hits give low values",0.81
same,normalized growth,"locus YGR052W, strain FMP48, hits give low values",0.786
same,normalized growth,"locus YGR092W, strain DBF2, hits give low values",0.839
same,normalized growth,[1],0.731 (active)
same,normalized growth,[2],0.889
same,normalized growth,"locus YHR082C, strain KSP1, hits give low values",0.829
same,normalized growth,"locus YHR205W, strain SCH9, hits give low values",0.875
same,normalized growth,"locus YIL147C, strain SLN1, hits give low values",0.983
same,normalized growth,[3],0.697
same,normalized growth,"locus YJL128C, strain PBS2, hits give low values",0.95
same,normalized growth,"locus YJL157C, strain FAR1, hits give low values",0.785
same,normalized growth,"locus YJR016C, strain ILV3, hits give low values",0.986
same,normalized growth,"locus YJR066W, strain TOR1 (second series), hits give low values",0.729
same,normalized growth,[4],0.769
same,normalized growth,"locus YKL048C, strain ELM1, hits give low values",0.922
same,normalized growth,"locus YKL067W, strain YNK1, hits give low values",0.817
same,normalized growth,"locus YKL101W, strain HSL1, hits give low values",0.854
same,normalized growth,"locus YKL193C, strain SDS22, hits give low values",1
same,normalized growth,"locus YKL203C, strain TOR2, hits give low values",0.891
same,normalized growth,[5],0.839 (active)
same,normalized growth,"locus YLR133W, strain CKI1, hits give low values",0.841
same,normalized growth,"locus YLR403W, strain SFP1, hits give low values",0.832
same,normalized growth,"locus YML070W, strain DAK1, hits give low values",0.786
same,normalized growth,"locus YMR001C, strain CDC5, hits give low values",0.996
same,normalized growth,"locus YMR205C, strain PFK2 (second series), hits give low values",0.83
same,normalized growth,"locus YMR277W, strain FCP1, hits give low values",1
same,normalized growth,"locus YNL006W, strain LST8, hits give low values",0.997
same,normalized growth,"locus YNL020C, strain ARK1, hits give low values",0.809
same,normalized growth,"locus YNL161W, strain CBK1, hits give low values",0.994
same,normalized growth,[6],0.86
same,normalized growth,"locus YNL207W, strain RIO2, hits give low values",0.99
same,normalized growth,"locus YNL222W, strain SSU72, hits give low values",0.993
same,normalized growth,"locus YNL307C, strain MCK1 (second series), hits give low values",0.811
same,normalized growth,"locus YOL078W, strain AVO1, hits give low values",0.993
same,normalized growth,"locus YOL136C, strain PFK27, hits give low values",0.806
same,normalized growth,"locus YOR061W, strain CKA2, hits give low values",0.69
same,normalized growth,"locus YOR119C, strain RIO1, hits give low values",0.886
same,normalized growth,[7],0.836
same,normalized growth,"locus YOR329C, strain SCD5, hits give low values",0.998
same,normalized growth,"locus YPL031C, strain PHO85, hits give low values",0.824
same,normalized growth,"locus YPL153C, strain RAD53, hits give low values",0.777
same,normalized growth,"locus YPL204W, strain HRR25, hits give low values",0.859
same,normalized growth,"locus YPL209C, strain IPL1, hits give low values",0.992
same,normalized growth,[8],0.904
same,normalized growth,"locus YPR025C, strain CCL1, hits give low values",0.993
same,normalized growth,"locus YPR106W, strain ISR1, hits give low values",0.99
same,normalized growth,"locus YPR111W, strain DBF20, hits give low values",0.994
same,normalized growth,"strain NNK1, hits give low values",0.992
same,normalized growth,"strain TSCII, hits give low values",0.991
C[C@H]1O[C@H](O[C@H]2[C@H](O)[C@@H](O)[C@@H](O[C@H]3[C@H](O)[C@@H](O)C(O)O[C@@H]3CO)O[C@@H]2CO)[C@H](O)[C@@H](O)[C@@H]1N[C@H]1C=C(CO)[C@@H](O)[C@H](O)[C@H]1O (stereo partly specified),normalized growth,"locus YAL021C, strain ccr4, hits give low values",0.999
same,normalized growth,"locus YAL026C, strain drs2, hits give low values",1.03
same,normalized growth,"locus YAL030W, strain snc1, hits give low values",0.993
same,normalized growth,"locus YBL061C, strain skt5, hits give low values",0.984
same,normalized growth,"locus YBR009C, strain hhf1, hits give low values",1.01
same,normalized growth,"locus YBR023C, strain chs3, hits give low values",1.01
same,normalized growth,"locus YBR171W, strain sec66, hits give low values",0.979
same,normalized growth,"locus YBR231C, strain swc5, hits give low values",0.982
same,normalized growth,"locus YBR279W, strain paf1, hits give low values",1.01
same,normalized growth,"locus YCL011C, strain gbp2, hits give low values",1.03
same,normalized growth,"locus YCL016C, strain dcc1, hits give low values",1.02
same,normalized growth,"locus YCL069W, strain vba3, hits give low values",1
same,normalized growth,"locus YCR088W, strain abp1, hits give low values",0.991
same,normalized growth,"locus YDL005C, strain med2, hits give low values",1
same,normalized growth,"locus YDL040C, strain nat1, hits give low values",0.99
same,normalized growth,"locus YDR001C, strain nth1, hits give low values",0.995
same,normalized growth,"locus YDR069C, strain doa4, hits give low values",0.985
same,normalized growth,"locus YDR137W, strain rgp1, hits give low values",0.998
same,normalized growth,"locus YDR159W, strain sac3, hits give low values",0.981
same,normalized growth,"locus YDR195W, strain ref2",0.936
same,normalized growth,"locus YDR297W, strain sur2, hits give low values",0.988
same,normalized growth,"locus YDR334W, strain swr1, hits give low values",0.983
same,normalized growth,"locus YDR335W, strain msn5, hits give low values",0.974
same,normalized growth,"locus YDR392W, strain spt3, hits give low values",1.04
same,normalized growth,"locus YEL003W, strain gim4, hits give low values",0.974
same,normalized growth,"locus YEL037C, strain rad23, hits give low values",0.988
same,normalized growth,"locus YEL061C, strain CIN8 (second series), hits give low values",0.994
same,normalized growth,"locus YER015W, strain faa2, hits give low values",1.01
same,normalized growth,"locus YER016W, strain bim1, hits give low values",1
same,normalized growth,"locus YER111C, strain swi4, hits give low values",0.984
same,normalized growth,"locus YER155C, strain BEM2 (second series), hits give low values",0.977
same,normalized growth,"locus YFR010W, strain ubp6, hits give low values",0.978
same,normalized growth,"locus YGL167C, strain pmr1, hits give low values",0.974
same,normalized growth,"locus YGL173C, strain kem1, hits give low values",0.955
same,normalized growth,"locus YGL227W, strain vid30, hits give low values",0.987
same,normalized growth,"locus YGL240W, strain doc1, hits give low values",0.964
same,normalized growth,"locus YGL253W, strain hxk2, hits give low values",0.999
same,normalized growth,"locus YHR013C, strain ard1, hits give low values",0.992
same,normalized growth,"locus YHR027C, strain rpn1, hits give low values",1.01
same,normalized growth,[1],0.955
same,normalized growth,[2],0.959
same,normalized growth,"locus YHR142W, strain chs7, hits give low values",0.989
same,normalized growth,"locus YJL092W, strain hpr5, hits give low values",0.977
same,normalized growth,"locus YJL095W, strain BCK1 (second series), hits give low values",0.993
same,normalized growth,[3],0.957
same,normalized growth,"locus YJL115W, strain asf1, hits give low values",0.974
same,normalized growth,"locus YJL129C, strain trk1, hits give low values",0.969
same,normalized growth,"locus YJL154C, strain vps35, hits give low values",0.964
same,normalized growth,"locus YJL164C, strain tpk1, hits give low values",1.01
same,normalized growth,"locus YJL166W, strain qcr8, hits give low values",0.971
same,normalized growth,"locus YJL187C, strain SWE1, hits give low values",0.999
same,normalized growth,[4],0.916
same,normalized growth,"locus YKL160W, strain elf1, hits give low values",0.968
same,normalized growth,"locus YKR026C, strain gcn3, hits give low values",0.995
same,normalized growth,"locus YKR091W, strain srl3, hits give low values",0.988
same,normalized growth,"locus YLL001W, strain dnm1, hits give low values",0.945
same,normalized growth,"locus YLL026W, hits give low values",1.01
same,normalized growth,"locus YLL041C, strain sdh2, hits give low values",0.988
same,normalized growth,"locus YLR027C, strain aat2, hits give low values",0.993
same,normalized growth,[5],0.933
same,normalized growth,"locus YLR221C, strain rsa3, hits give low values",1.03
same,normalized growth,"locus YLR258W, strain gsy2, hits give low values",1.01
same,normalized growth,"locus YLR262C, strain YPT6 (second series), hits give low values",0.959
same,normalized growth,"locus YLR320W, strain mms22, hits give low values",1.01
same,normalized growth,"locus YLR342W, strain FKS1, hits give low values",0.973
same,normalized growth,"locus YLR357W, strain rsc2, hits give low values",0.985
same,normalized growth,"locus YLR370C, strain arc18, hits give low values",0.993
same,normalized growth,"locus YLR384C, strain iki3, hits give low values",0.977
same,normalized growth,"locus YML120C, strain ndi1, hits give low values",0.98
same,normalized growth,"locus YMR058W, strain fet3, hits give low values",0.996
same,normalized growth,"locus YMR125W, strain sto1, hits give low values",0.996
same,normalized growth,"locus YMR129W, hits give low values",0.989
same,normalized growth,"locus YMR205C, strain PFK2, hits give low values",0.983
same,normalized growth,"locus YMR231W, strain pep5, hits give low values",0.991
same,normalized growth,"locus YNL071W, strain lat1, hits give low values",1.01
same,normalized growth,[6],0.923
same,normalized growth,"locus YNL209W, strain ssb2, hits give low values",1.01
same,normalized growth,"locus YNL248C, strain rpa49, hits give low values",1.01
same,normalized growth,"locus YNL322C, strain KRE1 (second series), hits give low values",0.988
same,normalized growth,"locus YNR049C, strain mso1, hits give low values",0.987
same,normalized growth,"locus YOR001W, strain rrp6, hits give low values",0.96
same,normalized growth,"locus YOR070C, strain gyp1, hits give low values",1.01
same,normalized growth,"locus YOR080W, strain dia2, hits give low values",0.98
same,normalized growth,"locus YOR083W, strain WHI5, hits give low values",0.987
same,normalized growth,"locus YOR106W, strain vam3, hits give low values",0.979
same,normalized growth,[7],0.953
same,normalized growth,"locus YOR265W, strain rbl2, hits give low values",0.992
same,normalized growth,"locus YOR270C, strain vph1, hits give low values",1
same,normalized growth,"locus YOR290C, strain snf2, hits give low values",1.01
same,normalized growth,"locus YPL051W, strain arl3, hits give low values",1
same,normalized growth,"locus YPL078C, strain atp4, hits give low values",0.948
same,normalized growth,"locus YPL106C, strain sse1, hits give low values",1.02
same,normalized growth,"locus YPL240C, strain hsp82, hits give low values",0.988
same,normalized growth,[8],0.967
